# APP 5'UTR act: activators of APP 5'UTR luciferase reporter, primary screen, SH-SY5Y cells; SH-SY5Y APP 5'UTR luciferase reporter, luminescence; zero percent = DMSO vehicle wells; activation, % at 2 µM; 190,000 tested, 1% active; AID 1276, 2008;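 active = activation above a set limit, based on mean plus 3 SD of controls, cut at about 140% in these data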
# Hsp70 act: Hsp70 transcriptional activators, primary screen, cell-based, HeLa, Hsp70 promoter luciferase, luminescence, 10 µM; HeLa Hsp70 promoter luciferase reporter; scaled: vehicle 0, proteasome-inhibitor control 100%; activation, % at 10 µM; 200,000 tested, 0.04% active; AID 1203, 2008;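 active = activation above the mean across all tested compounds plus 3 SD, cutoff set per campaign, cut at about 5.5% in these data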;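 also: 100% = MG132 at 30 µM as the positive control and 0% = DMSO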
# Wee1 degr inh: Wee1 degradation inhibitors, primary screen, cell-based, HeLa, Wee1K328M-luciferase, luminescence. HeLa Luc-Wee1K328M stability; 100% = proteasome inhibitor MG132 effect. Wee1-like protein kinase (Homo sapiens), P30291. reporter increase, % at 5 µM. 220,000 tested, 1.2% active;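 active = activation above the mean of all tested compounds plus 3 SD, set per screening run, cut at about 8.8% in these data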;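 also: cells exposed to compound for 20 h before luminescence read; 0% = DMSO alone and 100% = MG132 at 30 µM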
# Target sequence (P30291 whole entry K328M): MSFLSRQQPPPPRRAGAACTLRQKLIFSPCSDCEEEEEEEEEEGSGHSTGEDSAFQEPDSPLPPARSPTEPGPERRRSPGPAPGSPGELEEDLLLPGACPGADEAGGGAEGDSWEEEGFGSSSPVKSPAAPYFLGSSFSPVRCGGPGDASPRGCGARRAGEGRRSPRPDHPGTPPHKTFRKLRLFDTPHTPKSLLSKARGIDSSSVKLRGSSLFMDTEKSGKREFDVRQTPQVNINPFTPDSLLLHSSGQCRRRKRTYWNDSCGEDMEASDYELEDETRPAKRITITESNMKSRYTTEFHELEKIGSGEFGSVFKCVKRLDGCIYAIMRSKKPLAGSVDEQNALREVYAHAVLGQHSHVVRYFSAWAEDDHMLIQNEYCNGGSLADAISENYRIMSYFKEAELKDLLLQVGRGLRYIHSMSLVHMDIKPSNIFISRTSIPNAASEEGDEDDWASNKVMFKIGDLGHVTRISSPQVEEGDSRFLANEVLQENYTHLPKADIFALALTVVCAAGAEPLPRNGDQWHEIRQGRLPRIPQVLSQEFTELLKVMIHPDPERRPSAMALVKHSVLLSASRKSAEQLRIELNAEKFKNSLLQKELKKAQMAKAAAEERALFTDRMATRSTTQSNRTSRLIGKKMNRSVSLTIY
# NF-kB expr up: activators of NF-kB expression in neurons, primary screen, cell-based, HTS; human neuronal cells, NF-kB reporter expression; stronger effect = higher value; fold change at 12.5 µM; 190,000 tested, 1.6% active; in the data active = fold change above about 3.3
# APP 5UTR inh: inhibitors of APP translation via 5'UTR reporter, primary screen, APP 5'UTR luciferase, SH-SY5Y cells; SH-SY5Y APP 5'UTR-luciferase reporter, luminescence; 190,000 tested, 0.82% active; inhibition, % at 2 µM;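 active = inhibition above a set limit, derived from the sample mean plus 3 SD, cut at about 45% in these data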
# STAT1 act: STAT1 signaling activators, primary screen, cell-based, HTS, luciferase reporter | activation (% of control), % at 5.5 µM | 200,000 tested, 2.6% active | NIH 3T3 STAT1-luciferase reporter, IFN-gamma, luminescence; 100% = IFN-gamma alone, no compound | AID 932, 2007;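 active = activation above the screen-wide mean activation plus 3 SD, cut at about 130% in these data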;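 also: raw ratio to IFN-gamma control signal so 100% means no change and 0% no light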
# * = called active by the depositor; / = not tested or not shown. Sampled rows, rich in hits. Any-hit rate of the full collection: about 4.8%.
SMILES,APP 5'UTR act,Hsp70 act,Wee1 degr inh,NF-kB expr up,APP 5UTR inh,STAT1 act
COc1cc(C(=O)NS(=O)(=O)c2ccccc2C)ccc1Cc1cn(C)c2ccc(NC(=O)OC3CCCC3)cc12,/,0,-4,/,/,/
COc1ccc(-c2cc(C(F)(F)F)nc(SCC(=O)NCc3ccco3)n2)cc1OC,-14,0,0,1.1,14,99
CCOc1ccc(C(=O)/C=C/c2ccc(OC)c(OC)c2)cc1,-1,0,-1,1.3,1,87
CCOC(=O)c1sc(NC(=O)c2ccc3ncsc3c2)nc1C,83,-1,-2,2,-83,148*
O=C(NCc1ccccc1)N1CCC(CO)(CCc2ccccc2)CC1,-8,0,2,1.2,8,106
CCc1ccc(CN(C(=O)c2cc3ccccc3oc2=O)C2CCS(=O)(=O)C2)cc1 (centres undefined),105,0,1,4.1*,-105,129*
COc1cccc(/C=N/Nc2nccnc2Cl)c1O,-51,0,-4,6.2*,51*,102
CCCC[n+]1ccc(-c2nc3ccc([N+](=O)[O-])cc3[nH]2)cc1,-2,0,6,1.4,2,102
Cc1c(NC(=O)/C(C#N)=C/c2c(Oc3ccccc3)nc3ccccn3c2=O)c(=O)n(-c2ccccc2)n1C,-7,0,1,1.3,7,103
CC(=O)N/C(=C/c1ccc(OS(=O)(=O)c2ccc(C)cc2)cc1)C(=O)NCCO,-12,0,1,1.2,12,97
Cc1ccc(-c2nn(-c3ccccc3)cc2C(=O)Nc2ccc(C(=O)O)cc2)cc1,31,0,-2,1.8,-31,130*
CCn1c(=O)c(C(=O)CN2CCN(S(=O)(=O)c3ccc(C)cc3C)CC2)c(N)n(Cc2ccccc2)c1=O,-14,0,2,1.2,14,99
CC(C)NS(=O)(=O)c1ccc(OCC(=O)N2CCCC2)cc1,13,0,-1,0.97,-13,110
O=c1c2c(-c3cccs3)csc2ncn1-c1ccc(Br)cc1,-9,0,9.1*,0.74,9,98
CC(C)(C)c1ccc(-c2nc(C=O)c3ccccn23)cc1,4,0,-3,0.5,-4,99
CCSc1nnc(NC(=O)c2ccccc2C)s1,56,0,-2,2.4,-56,138*
O=c1[nH]c(=S)[nH]cc1Oc1ccc(Cl)cc1Cl,/,/,9.0*,/,/,/
COc1ccc(C(=O)/C(=C\c2ccco2)N2C=CC=CC2=C(C#N)C#N)cc1,-84,2,7,0.18,84*,110
COc1ccc(Cc2nnc(N/N=C/c3ccc(O)cc3)[nH]c2=O)cc1OC,-86,0,-2,1.4,86*,99
COc1ccc(-c2nnc(SCC(C)C)o2)cc1,/,/,8,/,/,/
COc1ccc(C(=O)NC(=O)NC2(C(Cl)(Cl)Cl)OCCO2)cc1,226*,0,8,5.1*,-226,128
COC(=O)c1oc2ccc(OC)cc2c1N,21,0,3,1.7,-22,108
COc1ccc(OC)c(NC(=O)Cn2c(CCC(=O)O)ccc2-c2cccs2)c1,-3,0,0,1.1,3,98
CC1SC(c2ccc(Cl)cc2Cl)NC1=O (centres undefined),13,0,-1,0.88,-13,105
O=C(c1cc(-n2cnnc2)ccc1Cl)N1CCN(c2nc(-c3ccccc3)cs2)CC1,18,0,-1,1.2,-18,97
SMILES,APP 5'UTR act,Hsp70 act,Wee1 degr inh,NF-kB expr up,APP 5UTR inh,STAT1 act
COc1ccc(/C=C(\C#N)C(=O)OCC(=O)NCc2ccccc2)cc1,-9,0,-2,1.2,9,92
CCCC(=O)NC(NC(=S)Nc1c(C)n(C)n(-c2ccccc2)c1=O)C(Cl)(Cl)Cl (centres undefined),0,0,3,0.89,0,103
Cc1nc2cc(NC(=O)N3CCC(c4ccccc4)C3)ccc2n1C (centres undefined),19,0,4,1.7,-19,116
Cc1ccc(-n2nc3c(n2)/C(=N/O)CC/C3=N\O)cc1,86,0,1,4.7*,-86,130*
CC(=O)c1cccc(NC(=O)c2cc(-c3ccc(F)cc3)on2)c1,-2,0,0,1.6,2,109
CC(=O)c1ccc(NC(=O)Nc2ccc(Cl)cc2)cc1,166*,0,1,3.6*,-166,133*
COC(=O)c1ccc(-c2ccc(/C=N/N3C(=O)C4C5C=CC(C6CC56)C4C3=O)o2)cc1 (centres undefined),36,0,1,1.4,-36,138*
CC(C)c1ccc(NC(=O)c2n[nH]c(=O)c3ccccc23)cc1,66,0,-1,1.2,-66,133*
CCCC(=O)Nc1ccc(C(=O)NCC(=O)OCC)cc1,-4,0,-2,1.2,4,108
CCC(Oc1ccccc1)C(=O)Nc1ccc(-c2nnc(-c3ccco3)o2)cc1 (centres undefined),80,0,1,0.68,-80,133*
COc1ccc(O)c(C(=O)CC(=O)c2ccc(F)cc2)c1,149*,0,-5,2.3,-149,110
Cc1ccc2nc(-c3ccc(NC(=O)C4CCCO4)cc3)[nH]c2c1 (centres undefined),115,0,4,3.8*,-115,95
Cc1cccc(/C(N)=N/OC(=O)c2ccc(Br)o2)c1,50,0,1,2.9,-50,132*
Cc1ccc(N2NC(C)(c3cccs3)NC2=S)cc1 (centres undefined),53,0,2,3.3*,-53,118
O=[N+]([O-])c1ccc(C2Oc3ccccc3C3CC(c4ccccc4)=NN32)s1 (centres undefined),124,0,5,8.8*,-124,93
Cc1ccc(C(=O)COc2cc(C)nc3nncn23)cc1,/,/,-2,/,/,/
COc1cc(/C=C2/NC(=O)N(c3cccc(Cl)c3)C2=O)ccc1O,-55,0,4,2.4,55*,134*
COc1ccc(NC(=O)c2cc(F)c(F)cc2Cl)cc1Cl,/,/,9.1*,/,/,/
CCOC(=O)C1=C(O)C(=O)N(Cc2ccccc2)CC1,0,0,5,1.2,0,96
CCN1/C(=C/C=C/c2oc3ccc(-c4ccccc4)cc3[n+]2CC)Oc2ccc(-c3ccccc3)cc21,-74,0,-1,0.29,74*,44
Nc1ccc(NC(=O)NC2CCCCC2)cc1,4,0,0,1.4,-4,115
COc1ccc(N=C2S/C(=C\c3cc(C)n(C)c3C)C(=O)N2C)cc1,-20,0,1,1,20,100
CCS(=O)(=O)N1Cc2ccccc2CC1C(=O)Nc1nccs1 (centres undefined),81,0,0,1.7,-81,133*
CCCOC(=O)c1ccc(NC(=O)CC(C)(C)C)cc1,122,1,8,5.5*,-122,144*
